Rpn11 block: blocks the human proteasome subunit Rpn11. O00487. human 26S proteasome, Ub4-pepOG fluorescence polarization; 20S core pre-blocked with epoxomicin. actives 0.59% (n = 360,000). calls only at 20 µM;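 active means inhibition at 20 µM, scaled to each plate's controls, above about 33%, limit read from the data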
Target sequence (O00487 whole entry, looked up): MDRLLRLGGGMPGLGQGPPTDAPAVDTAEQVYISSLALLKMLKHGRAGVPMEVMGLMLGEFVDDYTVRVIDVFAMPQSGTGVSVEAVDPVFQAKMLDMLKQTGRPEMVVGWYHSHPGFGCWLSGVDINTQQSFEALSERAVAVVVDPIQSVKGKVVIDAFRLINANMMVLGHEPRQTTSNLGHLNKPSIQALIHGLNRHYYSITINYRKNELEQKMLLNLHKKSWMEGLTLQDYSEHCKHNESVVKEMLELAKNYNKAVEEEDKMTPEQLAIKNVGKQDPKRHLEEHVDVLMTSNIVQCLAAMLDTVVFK
Neddyl block: inhibitors of human cullin neddylation; P61081+Q13564; TR-FRET cullin neddylation, biochemical; inhibition, % at 25 µM; actives 0.58% (n = 360,000); in the data active means inhibition above about 36%
PKA-R2B act: activates the human PKA-R2B holoenzyme complex. P22694+P31323. PKA-R2B holoenzyme dissociation, Cy5-IP20 fluorescence polarization; R2B truncated from residue 108, S112A mutant; 0% DMSO only, 100% 113 µM cGMP. activation, % at 11.4 µM. actives 0.079% (n = 340,000). AID 504700;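 active means activation above a cutoff set at the mean over all compounds plus 3 SD, cut at about 18% in these data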;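 further: higher means more holoenzyme dissociation and a rise in polarization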
PKA-R1A activ: activators of PKA-R1A complex; P00514+P68181; PKA-R1A dissociation, Cy5-IP20 fluorescence polarization; scaled: DMSO 0%, 113 µM cGMP 100%; activation, % at 11.4 µM; actives 0.083% (n = 340,000); AID 504707;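 active means percent activation above the mean of all tested compounds plus 3 SD, cut at about 19% in these data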;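 further: higher means more PKAc released from R1A so a rise in polarization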
Rpn11 inh conf: confirmation of human proteasome Rpn11 inhibitors | purified human 26S proteasome, Ub4-pepOG fluorescence polarization; proteasome pretreated with epoxomicin | shares compounds with Rpn11 block | actives 29% (n = 1,900) | AID 602318 | inhibition, % at 20 µM
MMP-2 counter: MMP-2 (human) inhibition counter-screen. shares compounds with Rpn11 block. recombinant MMP-2, FRET peptide cleavage fluorescence. inhibition, % at 20 µM. actives 4% (n = 1,900);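 further: human MMP-2 activated beforehand with APMA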
Thrombin FP: thrombin (bovine) inhibition counter-screen. AID 602333. shares compounds with Rpn11 block. inhibition, % at 20 µM. bovine thrombin cleavage of Ub4-pepOG, fluorescence polarization. actives 13% (n = 1,900);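 active means mean inhibition at least 40% at 20 µM, or signal 3 deviations below plate average, so some actives read negative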
A number is an active result; n = inactive; x = not tested or not shown; + = active, no number. An excerpt weighted towards active compounds, which were near 1.3% of everything screened. Unless noted, no stated cut-off is given here; in the data, active means inhibition above about 40%; inactive means the rest.

SMILES | Rpn11 block | Neddyl block | PKA-R2B act | PKA-R1A activ | Rpn11 inh conf | MMP-2 counter | Thrombin FP
COC(=O)c1ccc(C)c(NC(=O)CSc2sc3c(O)cc(=O)[nH]c3c2C#N)c1 | + | n | n | n | n | n | n
CCOC(=O)Cn1ncc(-c2ccccc2)c1N | + | n | n | n | n | n | n
CC(=O)Nc1ccc(-c2ccc3nnc(C)n3n2)cc1 | n | n | n | n | x | x | x
Cc1nn(-c2ccc(F)cc2)c(Cl)c1/C=N/NC(=O)c1cccc(S(=O)(=O)N2CCCC2)c1 | n | n | n | n | x | x | x
O=[N+]([O-])c1ccc(/C=N/Nc2ccnc3cc(Cl)ccc23)o1 | + | n | n | n | n | n | n
Nc1c(-c2ccccc2)c(CSc2nc3ccccc3[nH]2)nn1-c1cccc(Cl)c1 | + | n | n | n | 42 | n | n
CC(NC(=O)C(Cc1ccccc1)=NO)c1ccccc1 (stereo not drawn) | n | n | n | n | x | x | x
CN1/C(=C\C=N\NC(=O)c2ccc(O)cc2)C(C)(C)c2ccccc21 | + | n | n | n | n | n | n
O=C(NNc1ncnc2ccccc12)c1cccc(Cl)c1 | + | n | n | n | 77 | n | n
O=C(Nc1ccc(Cl)cc1)/C(=C/c1cccc(O)c1)c1nc2ccccc2s1 | + | n | n | n | n | n | n
O=C(Nc1ccc2oc(-c3ccncc3)nc2c1)c1ccc(Br)o1 | + | n | n | n | n | n | n
CCCCN(C)C(=O)CCC(=O)Nc1ccc2nc(N3CCOCC3)cc(C)c2c1 | n | x | n | n | x | x | x
Cc1ccccc1CNC(=O)C(=O)NCC1OCCCN1S(=O)(=O)c1cccs1 (stereo not drawn) | n | n | n | n | x | x | x
Cc1ccc(Nc2nc(-c3ccc(C)cc3)c(CC(=O)O)s2)cc1 | + | n | n | n | n | n | n
OCCCNc1ncnc2c1[nH]c1ccccc12 | n | n | n | n | x | x | x
C[C@@H](C(=O)CC(=O)OC(C)(C)C)[C@@H](O)c1ccccc1 | n | n | n | n | x | x | x
O=C1N(C2CCCC2)C[C@@H]2C[C@@H](c3cccn3-c3nccs3)N3CCC[C@@]123 | n | n | n | n | x | x | x
CN(C)CCCNc1ccc(-c2n[nH]c(=O)c3ccccc23)cc1[N+](=O)[O-] | + | n | n | n | n | n | n
N#Cc1c(-c2cccs2)nc(SCC(=O)c2cccs2)[nH]c1=O | + | n | n | n | 68 | n | 44
CCOC(=O)C1CCCN(c2cc(C)nc3cc(-c4ccc(Cl)cc4)nn23)C1 (stereo not drawn) | n | x | n | n | x | x | x
CC(C)(C)c1sc(N)nc1-c1ccccc1 | n | n | n | n | x | x | x
Cc1c(N=C/C=C2\N(C)c3ccccc3C2(C)C)c(=O)n(-c2ccccc2)n1C | n | n | n | n | x | x | x
Cc1ccc(CNC(=O)c2ccc(OCC3CCCO3)cc2)cc1 (stereo not drawn) | n | n | n | n | x | x | x
CN1CCN(S(=O)(=O)c2cccc(C(=O)Nc3sc4c(c3C(N)=O)CCCC4)c2)CC1 | + | n | n | n | n | n | n
COc1cc2sc3cc(NCC[C@@H]4CCCN4C)ccc3c(=O)c2cc1OC | + | n | n | n | n | n | n
SMILES | Rpn11 block | Neddyl block | PKA-R2B act | PKA-R1A activ | Rpn11 inh conf | MMP-2 counter | Thrombin FP
Cc1ccc(NC(=O)CSCC(=O)Nc2ccccc2N2CCCC2)cc1 | n | n | n | n | x | x | x
O=C(COC(=O)CCC1CCCC1)Nc1ccc(F)cc1 | n | n | n | n | x | x | x
CSc1nc2ccc3nc(NC(=O)c4cccs4)sc3c2s1 | + | x | n | n | n | n | n
C[C@@H](CO)NC(=O)c1ccc2c3n(nc2c1)-c1ccccc1CO3 | n | n | n | n | x | x | x
O=C(CCNC(=O)c1ccc(Br)cc1)NNC(=O)c1ccccc1O | n | n | n | n | x | x | x
COc1ccc(/C=C2/NC(=O)CNC2=O)cc1 | n | n | n | n | x | x | x
O=C(CCN1CCc2ccccc2C(c2ccccc2)C1)c1ccc2c(c1)OCCO2 (stereo not drawn) | + | n | n | n | n | n | n
Cc1ccc(-c2cc3c(N=O)c4ccccc4c-3n[nH]2)cc1 | + | n | n | n | n | n | n
O=C(NCCCN1CCCCCC1)c1ccc2c(Cl)c3c(nc2c1)CCCC3 | + | n | n | n | n | n | n
COC(=O)c1c(-c2cccnc2)csc1NC(=O)c1ccc2c(c1)OCO2 | + | n | n | n | 52 | n | n
O=C1c2ccc(Cl)cc2S(=O)(=O)c2cccc(C(=O)N3CCN(c4ncc(Br)cn4)CC3)c21 | n | n | n | n | x | x | x
CCN1/C(=C/c2ccc3cc(C)ccc3[n+]2CC)Sc2cc(C)c(C)cc21 | + | n | n | n | 75 | n | 146
COc1ccc(C(C(=O)NCCC(C)C)N(CCN2CCOCC2)C(=O)Cn2nnc3ccccc32)c(OC)c1 (stereo not drawn) | n | n | n | n | x | x | x
Cc1ccc(S(=O)(=O)Nc2cc(Cl)c(O)c3ncccc23)cc1 | + | n | n | n | 76 | 52 | n
Cc1cccc(NC(=O)C(=O)NCC2CCCO2)c1 (stereo not drawn) | n | n | n | n | x | x | x
CC(C)(C)NC(=O)C(c1ccccc1)n1c(=O)c(-c2ccco2)nc2ccccc21 (stereo not drawn) | x | n | x | x | x | x | x
CCN1CC(O)=C(c2nc3ccccc3s2)C1=N | + | n | n | n | n | n | n
COc1ccc2cc(C(=O)Nc3ccc(Cl)cc3)sc(=O)c2c1OC | + | n | n | n | n | n | n
CCOC(=O)c1sc(NC(=O)/C=C/c2c(F)cccc2Cl)nc1C | + | n | n | n | n | n | n
CCn1nc(NC(=O)c2ccco2)c2cc3ccccc3nc21 | n | x | n | n | x | x | x
O=C(Nc1ccc2oc(-c3ccncc3)nc2c1)c1ccc2c(c1)OCO2 | + | n | n | n | n | n | n
CC(C)[C@H](NC(=O)c1ccccc1)C(=O)Nc1cccc(S(=O)(=O)N2CCOCC2)c1 | n | n | n | n | x | x | x
CC(=O)N=c1c(C#N)cc2c(=O)n3ccccc3nc2n1Cc1ccccc1 | + | x | n | n | n | n | n
Cc1nnsc1C(=O)NC1CCCc2c1cnn2-c1ccc(C(C)(C)C)cc1 (stereo not drawn) | n | n | n | n | x | x | x
O=C(Nc1nnc(Cc2c[nH]c3ccccc23)s1)c1ccc(Cl)cc1Cl | + | n | n | n | n | n | n
